{
  "source": "PubChem BioAssay (NCATS)",
  "note": "The source made the active and inactive calls. How the calls were made is not given here. Potency means the concentration at half of the fitted maximal effect.",
  "data": [
    {"system": "HIV-1 nucleocapsid protein NCp7 (binding to TG oligonucleotide)", "test": "HIV Nucleocapsid (AID 346);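 further: potency is for inhibitors that block NC binding and lower polarization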", "conditions": "HIV-1 NC / fluorescein-TGTGTGTG probe, fluorescence polarization", "procedure,_shortened": "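Reagents dispensed (10 nM TG4xF, 100 nM HIV-1 NC), plates spun, compounds pin-transferred, then incubated 1 hr at room temperature before FP imaging. Buffer: Hepes pH 7.5, 250mM NaCl, 1uM ZnCl2, 100 uM TCEP, 5 mM 2-mercaptoethanol.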", "values": [
      {"compound": "COc1ccc(C(=O)N2CCC3(CC2)CN(c2ncccn2)C3)cc1", "Potency": "> 20 µM (inactive)"},
      {"compound": "COc1ccccc1CN1CCC2(CC1)CCN(S(C)(=O)=O)CC2", "Potency": "> 20 µM (inactive)"},
      {"compound": "COCC(=O)N1CCC2(CCN(Cc3ccccc3)CC2)CC1", "Potency": "> 20 µM (inactive)"},
      {"compound": "COc1ccc(C(=O)N2CCC[C@@]3(CCN(Cc4ccccc4OC)C3)C2)cc1", "Potency": "> 20 µM (inactive)"},
      {"compound": "CN(C)c1ccc(-c2nc(N(C)C)c3ccccc3n2)cc1", "Potency": "> 20 µM (inactive)"},
      {"compound": "COCCn1c(=O)c(-c2ccc(OC)cc2)nc2cnc(N3CCN(C)CC3)nc21", "Potency": "> 20 µM (inactive)"},
      {"compound": "CN(C)c1ncnc2ccc(-c3cccc(NS(C)(=O)=O)c3)cc12", "Potency": "> 20 µM (inactive)"},
      {"compound": "Cc1cccc(CNc2ncnc3ccc(-c4cccnc4)cc23)c1", "Potency": "> 20 µM (inactive)"},
      {"compound": "N#Cc1cccc(-c2nc3cnc(N4CCOCC4)nc3n(Cc3ccc(F)cc3)c2=O)c1", "Potency": "> 20 µM (inactive)"},
      {"compound": "Cc1cnc(CNc2nc(-c3cccc(NS(C)(=O)=O)c3)nc3ccccc23)cn1", "Potency": "> 20 µM (inactive)"},
      {"compound": "O=C(c1cnccn1)N1CCC2(CC1)CN(C(c1ccccc1)c1ccccc1)C2", "Potency": "> 20 µM (inactive)"},
      {"compound": "CN1CCN(c2ncncc2-c2ccc(N(C)C)cc2)CC1", "Potency": "> 20 µM (inactive)"},
      {"compound": "CC(C)CN1CC2(CCN(C(=O)c3cccc(F)c3)CC2)C1", "Potency": "> 20 µM (inactive)"},
      {"compound": "CC(=O)N1CCC2(CCCN(Cc3ccc(C#N)cc3)C2)CC1", "Potency": "> 20 µM (inactive)"},
      {"compound": "COc1ccc(NC(=O)N2CC[C@@]3(CCCN(C(=O)c4ccncc4)C3)C2)cc1", "Potency": "> 20 µM (inactive)"},
      {"compound": "O=c1c(-c2ccc(Cl)cc2)nc2cnc(N3CCOCC3)nc2n1-c1ccccc1", "Potency": "> 20 µM (inactive)"},
      {"compound": "Cc1noc(C)c1-c1nc(NC2CC2)c2ccccc2n1", "Potency": "> 20 µM (inactive)"},
      {"compound": "COc1cccc(-c2ccc3ncnc(NC4CCNCC4)c3c2)c1", "Potency": "> 20 µM (inactive)"},
      {"compound": "O=C(Nc1ccccc1)N1CCCC2(CCN(S(=O)(=O)c3ccccc3)CC2)C1", "Potency": "> 20 µM (inactive)"},
      {"compound": "O=C(c1ccco1)N1CCC2(CCCN(c3ncccn3)C2)CC1", "Potency": "> 20 µM (inactive)"},
      {"compound": "Fc1ccc(Nc2ccnc(-c3ccc4c(c3)OCO4)n2)cc1", "Potency": "> 20 µM (inactive)"},
      {"compound": "O=C(c1ccco1)N1CCC2(CC1)CCN(C(c1ccccc1)c1ccccc1)CC2", "Potency": "> 20 µM (inactive)"},
      {"compound": "O=C(c1cc(C(F)(F)F)cc(C(F)(F)F)c1)N1CCC2(CC1)CN(Cc1ccncc1)C2", "Potency": "> 20 µM (inactive)"},
      {"compound": "COc1ccc2[nH]cc(CCNc3ncnc4ccc(-c5c(C)noc5C)cc34)c2c1", "Potency": "> 20 µM (inactive)"},
      {"compound": "COc1ccc(Oc2ncc3ncc(=O)n(C[C@H]4CCCO4)c3n2)cc1", "Potency": "> 20 µM (inactive)"},
      {"compound": "COc1ccccc1CNc1ncncc1-c1ccccc1Cl", "Potency": "> 20 µM (inactive)"},
      {"compound": "COCCn1c(=O)c(CCc2ccccc2)nc2cnc(N3CCNCC3)nc21", "Potency": "> 20 µM (inactive)"},
      {"compound": "O=c1c(CCc2ccccc2)nc2cnc(N3CCOCC3)nc2n1CCc1ccccc1", "Potency": "> 20 µM (inactive)"},
      {"compound": "CN1CCN(c2ncc3ncc(=O)n(CCc4ccccc4)c3n2)CC1", "Potency": "> 20 µM (inactive)"},
      {"compound": "COc1ccc(-c2nc3cnc(N(C)C)nc3n(CCC#N)c2=O)cc1", "Potency": "> 20 µM (inactive)"},
      {"compound": "CN1CCN(c2ncncc2-c2ccc(C(=O)N(C)C)cc2)CC1", "Potency": "> 20 µM (inactive)"},
      {"compound": "COc1ccccc1-c1cc(NCc2cccc(C)c2)ncn1", "Potency": "> 20 µM (inactive)"},
      {"compound": "O=c1c(-c2ccc(Cl)cc2)nc2cnc(N3CCOCC3)nc2n1C[C@H]1CCCO1", "Potency": "> 20 µM (inactive)"},
      {"compound": "O=c1c(-c2ccccc2)nc2cncnc2n1Cc1ccc(F)cc1", "Potency": "> 20 µM (inactive)"},
      {"compound": "CC(=O)N1CCC2(CCCN(c3ccc(-c4ccccc4)cc3)C2)CC1", "Potency": "> 20 µM (inactive)"},
      {"compound": "COc1cccc(Cn2c(=O)c(-c3cccs3)nc3cnc(N4CCNCC4)nc32)c1", "Potency": "> 20 µM (inactive)"},
      {"compound": "COCC(=O)N1CCC[C@@]2(CCN(C(=O)Nc3cccc(C#N)c3)C2)C1", "Potency": "> 20 µM (inactive)"},
      {"compound": "COc1ncc2nc(C)c(=O)n(Cc3ccc(F)cc3)c2n1", "Potency": "> 20 µM (inactive)"},
      {"compound": "CC(=O)NCCNc1ncnc2ccc(-c3cccc(NS(C)(=O)=O)c3)cc12", "Potency": "> 20 µM (inactive)"}
    ]}
  ]
}
